Screens (PubChem BioAssay)
SW480 rereplic – inducers of DNA re-replication in SW480 colon cancer cells; SW480 DNA re-replication, Hoechst DNA content imaging, 48 h; Potency, µM (titrated, usually from 46.1 µM), hits mostly activators; hit rate 1.8% among 340,000; AID 624297; note: nearly all actives have a fitted effect of over 55% in size
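First, 250 cells per well were seeded. Next, compound or vehicle (23 nL) was pinned in, plates sat 48 hr at 37 C. Finally Hoechst was added for 40 min before fluorescence scanning.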
HT1080-NT tox – kills 2HG-producing HT-1080-NT fibrosarcoma cells | AID 686970 | HT-1080-NT fibrosarcoma viability, CellTiter-Glo ATP luminescence, 48 h | Potency, µM (top dose mostly 46.1 µM), actives largely listed as cytotoxic | hit rate 1.6% among 360,000;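 note: NT is the 2HG producing partner of a matched IDH1 knockdown line; nearly all actives have a fitted effect of over 55% in size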
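Fibrosarcoma NT cells, 750 per well in 5% FBS RPMI, were exposed to compound for 48 hours. Viability: CellTiter-Glo luminescence.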
KB-V1 MDR tox – kills drug-selected multidrug resistant KB-V1 cells; hit rate 3.4% among 400,000; KB-V1 MDR cells viability, CellTiter-Glo, 72 h; Potency, µM (series often up to 46.1 µM), actives largely listed as cytotoxic; note: nearly all actives have a fitted effect of over 60% in size
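KB-V1 cells (P-gp-expressing MDR subline of KB-3-1) in phenol-red-free DMEM with 10% FBS were exposed to library compounds over a concentration series for 72 h at 37 degrees C. Viability read by CellTiter-Glo luminescence; concentration-effect curves fitted after normalization.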
HT1080 IDH1KD tx – kills HT-1080 cells with IDH1 knockdown | AID 686971 | hit rate 2% among 360,000 | Potency, µM (highest dose often 46.1 µM), most hits filed as cytotoxic | HT-1080 IDH1 knockdown viability, ATP luminescence, 48 h
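Luminescent ATP read-out (CellTiter-Glo, 10 min at room temperature) after 48 h compound exposure at 37 °C gave viability of IDH1-knockdown HT-1080 cells. Activity was normalised to DMSO and cell-free wells, then fitted as concentration-response curves.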
MCF10A rerep – inducers of DNA re-replication in MCF 10A breast cells | MCF 10A DNA re-replication, Hoechst nuclear intensity, 48 h | Potency, µM (series often up to 46.1 µM), most hits filed as activators | hit rate 2.9% among 350,000 | AID 624296; note: nearly all actives have a fitted effect of over 50% in size
KB-3-1 tox – KB-3-1 parental cell cytotoxicity; KB-3-1 viability, CellTiter-Glo ATP luminescence, 72 h; Potency, µM (highest dose often 46.1 µM), hits mostly cytotoxic; hit rate 1.4% among 400,000; note: nearly all actives have a fitted effect of over 60% in size
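KB-3-1 parental drug-naive adenocarcinoma cells in DMEM/10% FBS, incubated 72 h at 37 C with pin-transferred compounds across a concentration series. Viability by CellTiter-Glo luminescence; concentration-response curves fitted after normalization.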
Of the large screens only hits and unclear results are named; the others gave an inactive call; ! = not active in a repeat. A selection: hits, their analogues and other compounds. The true share with any hit is near 8%. Calls come from the whole dose curve; as a rule, active = well fitted curve in the direction sought with a large enough effect; inconclusive = small, poorly fitted or top-dose-only effect, or another doubt; inactive = no such curve, though single readings can be large; an effect the other way counts as inactive or inconclusive.

CCOC(=O)C1CCCN(c2ncnc3c2cnn3-c2ccc(OC)cc2)C1 (stereo not drawn)	KB-V1 MDR tox inconclusive
Cc1cc(C)cc(-n2c(SCC(=O)N3CCOCC3)nc3c([nH]c4ccccc43)c2=O)c1	KB-V1 MDR tox inconclusive (no result: SW480 rereplic, HT1080-NT tox, HT1080 IDH1KD tx, MCF10A rerep)
COc1ccccc1NC(=O)Cn1cnc2sc(C)c(S(=O)(=O)N3CCCCC3)c2c1=O	KB-V1 MDR tox 9.2µM
COc1ccccc1CN(Cc1nc2ccccc2c(=O)[nH]1)C(=O)Nc1cccc(C)c1	HT1080-NT tox 7.08µM, KB-V1 MDR tox inconclusive, HT1080 IDH1KD tx 3.55µM
Cc1cccnc1NC(=O)CNC(=O)c1ccccc1	none
O=S(=O)(NCC(c1ccco1)N1CCN(c2ccccc2)CC1)c1ccc(F)cc1 (stereo not drawn)	KB-V1 MDR tox 23µM, MCF10A rerep inconclusive
COc1cc(NC(=O)c2ccc(C)c(Cl)c2)ccc1NC(=O)c1cc2ccccc2o1	none (no result: SW480 rereplic, HT1080-NT tox, HT1080 IDH1KD tx, MCF10A rerep)
O=C(O)c1cc(NN=C2CCN(Cc3ccccc3)CC2)ccc1Cl	none
O=S(=O)(Cc1nnnn1-c1ccccc1)c1ccc(F)cc1	none
Cn1cc([N+](=O)[O-])c(C(=O)Nc2ccc(Br)cn2)n1	SW480 rereplic inconclusive, HT1080-NT tox 11.2µM, KB-V1 MDR tox inconclusive, HT1080 IDH1KD tx 7.08µM, MCF10A rerep inconclusive, KB-3-1 tox inconclusive
O=C(NCCCN1CCCC1=O)Nc1ccc(Br)cc1Cl	none
Cc1cc(C)c(C#N)c(SCc2nc3ccccc3c(=O)[nH]2)n1	SW480 rereplic inconclusive, MCF10A rerep 10µM
O=C(Nc1ccncc1)c1sc2ccccc2c1Cl	KB-V1 MDR tox 8.2µM
O=C/C(=C\Nc1ccc(S(=O)(=O)CCO)cc1)c1nc2cc(Cl)ccc2o1	SW480 rereplic inconclusive, MCF10A rerep 23.1µM
COc1cccc(OC)c1OCc1cc(C2C3CCCC=C3C(C#N)=C(N)C2(C#N)C#N)c(C)cc1C (stereo not drawn)	SW480 rereplic 18µM, HT1080-NT tox inconclusive, HT1080 IDH1KD tx inconclusive, MCF10A rerep 13µM, KB-3-1 tox inconclusive
CCOC(=O)c1c(C)[nH]c(C)c1S(=O)(=O)N1CCC(C(=O)Nc2ccccn2)CC1	KB-V1 MDR tox inconclusive (no result: SW480 rereplic, HT1080-NT tox, HT1080 IDH1KD tx, MCF10A rerep)
Cc1cc(=O)[nH]c(N/N=C/c2ccc(-c3ccc(F)cc3)o2)n1	SW480 rereplic inconclusive, HT1080-NT tox inconclusive, KB-V1 MDR tox inconclusive, HT1080 IDH1KD tx 8.2µM, MCF10A rerep inconclusive, KB-3-1 tox inconclusive
CC(C)(C)N1C(=O)c2ccc(C(=O)Nc3ccc(O)cc3)cc2C1=O	SW480 rereplic inconclusive, HT1080-NT tox inconclusive, KB-V1 MDR tox 8.2µM, HT1080 IDH1KD tx inconclusive, MCF10A rerep inconclusive, KB-3-1 tox inconclusive
Cc1ccc(C)c(S(=O)(=O)Nc2ccc(-n3cnnn3)cc2)c1	none
CCOC(=O)Nc1cc2c(c(N)n1)N=C(c1ccccc1)CN2	SW480 rereplic inconclusive, HT1080-NT tox 0.461µM, KB-V1 MDR tox 0.13µM, HT1080 IDH1KD tx inconclusive, MCF10A rerep inconclusive, KB-3-1 tox 0.184µM
Cc1cc(NC2=CC(=O)C(=O)c3ccccc32)no1	SW480 rereplic inconclusive, HT1080-NT tox inconclusive, KB-V1 MDR tox 18µM, HT1080 IDH1KD tx inconclusive, MCF10A rerep 13µM, KB-3-1 tox inconclusive
Cc1cccc(NC(=O)CNC(=O)COC(=O)C2CC2C)c1C (stereo not drawn)	KB-V1 MDR tox inconclusive
O=c1[nH]c2ccc(NCc3ccc(-c4ccc(F)cc4)o3)cc2[nH]1	none (no result: SW480 rereplic, HT1080-NT tox, HT1080 IDH1KD tx, MCF10A rerep)
CCOC(=O)c1ccc(COC(=O)c2ccc3c(c2)-c2ccccc2C3=O)cc1	KB-V1 MDR tox 15µM
C/C=C\C(=O)Nc1cccc(C2=NOC3(C2)C[C@@H](C(N)=O)N(C(=O)CC(c2ccccc2)c2ccccc2)C3)c1 (stereo partly drawn)	none
Cc1cc(C)cc(NC2=CC(=O)CC(c3ccco3)C2)c1 (stereo not drawn)	KB-V1 MDR tox 16µM
CCOC(CCn1c(SCc2ccc([N+](=O)[O-])cc2)nc2ccccc2c1=O)OCC	KB-V1 MDR tox 3.66µM
Cc1ccc(NC(=O)N2CCC(NC(=O)c3ccccc3C)CC2)cc1	none
Cc1ccc(Nc2c(-c3ccc(N4CCOCC4)cc3)nc3ncccn23)cc1	none
N#C/C(=C(/O)CSc1nnc(Cc2cccs2)n1C1CCCCC1)c1nc2ccccc2[nH]1	SW480 rereplic 18µM, MCF10A rerep inconclusive, KB-3-1 tox inconclusive
CCn1cc(C(=O)NCc2ccco2)c2cc(OC)c(OC)cc2c1=O	none
